# According to PubChem BioAssay (NCI):
# Compounds without any hit were thinned out: in the full panel of roughly 83,000, 20% have a hit.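 The test compound was applied at a single concentration to cells in 96-well plates for 48 hours, and percent growth was recorded.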 Unmarked numbers belong to inactive results. Active and inactive are the calls of the source. How the source made its calls: active means growth percent below 10; inactive means the rest.
# Tests used:
# Assay in all cases: NCI-60 one-dose screen, 48 h (100 = growth as untreated, 0 = no growth, -100 = all killed)
# Conditions in all cases: 10 µM unless noted
# [1] = tested on: SR leukemia
# [2] = tested on: RPMI-8226 leukemia
# [3] = tested on: OVCAR-8 ovarian
# [4] = tested on: OVCAR-5 ovarian
# [5] = tested on: OVCAR-4 ovarian
# [6] = tested on: SK-OV-3 ovarian
# [7] = tested on: IGROV1 ovarian
# [8] = tested on: OVCAR-3 ovarian
# [9] = tested on: HS 578T breast
# [10] = tested on: NCI/ADR-RES ovarian
# [11] = tested on: T-47D breast
# [12] = tested on: BT-549 breast
# [13] = tested on: MDA-MB-435 melanoma
# [14] = tested on: SW-620 colon
# [15] = tested on: MCF7 breast
# [16] = tested on: HCT-116 colon
# [17] = tested on: HCC-2998 colon
# [18] = tested on: KM12 colon
SMILES,growth [1],growth [2],growth [3],growth [4],growth [5],growth [6],growth [7],growth [8],growth [9],growth [10],growth [11],growth [12],growth [13],growth [14],growth [15],growth [16],growth [17],growth [18]
Fc1ccc2[nH]cc(-c3nc(-c4c[nH]c5c(Cl)nccc45)cs3)c2c1,13.3%,48.5%,52%,99.1%,65.3%,47.5%,61.7%,70.9%,39%,53.7%,35.1%,75.1%,60.4%,2.51% (active),45.8%,39.6%,56.2%,33.2%
COc1ccc(C2CC(n3ccnc3)c3cc(OC)c(OC)c(OC)c32)cc1O (stereo unspecified),35.4%,94.6%,89.2%,107%,100%,86.3%,82.4%,57.1%,85.4%,93.9%,94.3%,90.4%,5% (active),62.5%,44.8%,81.1%,99.2%,50.6%
O=C(Nc1nc(Cl)nc(Nc2ccc(N3CCOCC3=O)cc2)n1)c1ccc(Cl)s1,7.06% (active),90.3%,87.6%,99%,102%,99%,72.6%,102%,89.8%,99%,71.7%,106%,96.4%,76.1%,59.1%,84.3%,82.3%,90.6%
COc1ccc(Cl)cc1Nc1nc(C(F)(F)F)ccc1C(=O)N/N=C/c1ccc([N+](=O)[O-])cc1,0.718% (active),-49.7% (active),9.77% (active),4.96% (active),-12.1% (active),14.5%,-0.273% (active),-1% (active),3.18% (active),2.09% (active),7.15% (active),18.6%,15.9%,5.81% (active),-8.58% (active),11.3%,-27.8% (active),-3.54% (active)
C#Cc1cccc(NC(=O)C2CCCCN2C(=O)CCl)c1 (stereo unspecified),2.64% [8.25 µM] (active),-38.4% [8.25 µM] (active),2.11% [8.25 µM] (active),-95% [8.25 µM] (active),-66.9% [8.25 µM] (active),33.1% [8.25 µM],-69.9% [8.25 µM] (active),-66.3% [8.25 µM] (active),-22.1% [8.25 µM] (active),-5.37% [8.25 µM] (active),-4.16% [8.25 µM] (active),-55.9% [8.25 µM] (active),-57.3% [8.25 µM] (active),-59.9% [8.25 µM] (active),-7.64% [8.25 µM] (active),-30.7% [8.25 µM] (active),-18.7% [8.25 µM] (active),-34.2% [8.25 µM] (active)
CCOC(=O)c1c(C)nc2c(c1N)C(=O)C(=O)N2Cc1ccc(OC)cc1,31%,20.1%,61.6%,97.5%,46.6%,108%,82.5%,18.2%,79.2%,8.45% (active),49.1%,80.5%,31%,41.9%,18.6%,25.1%,99.3%,25.7%
CCOC(=O)C1=C(CCl)N(C)C(=O)NC1c1ccc2c(c1)OCO2 (stereo unspecified),19.8%,12.3%,44.9%,76.9%,55.9%,93.7%,74.6%,25.2%,50%,72%,35.6%,37.8%,26.6%,8.16% (active),51.8%,19.1%,94.6%,73.1%
